According to PubChem BioAssay AID360 (National Center for Advancing Translational Sciences (NCATS), 2006):
About 550 (1.1%) of roughly 48,000 compounds were called active. Not shown: some 4% with an inconclusive outcome. The sample holds actives, similar compounds and a random draw of the others, so the mix is not that of the screen. Values without a mark were called inactive. Rule as the data show it: active = potency below about 15 µM; inconclusive = mostly about 16 µM to 33 µM; inactive = weaker than that.
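Also: the screen sought inhibitors.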
Potency is read from the fitted curve at half-maximal effect.

The compounds below were run against Lysosomal acid glucosylceramidase (Homo sapiens) (UniProt P04062) (assay: Glucocerebrosidase). Conditions: purified enzyme, resorufin glucoside fluorescence (screen aimed at inhibitors), 20 min.
Chain of Lysosomal acid glucosylceramidase (Homo sapiens) (P04062 whole entry, looked up): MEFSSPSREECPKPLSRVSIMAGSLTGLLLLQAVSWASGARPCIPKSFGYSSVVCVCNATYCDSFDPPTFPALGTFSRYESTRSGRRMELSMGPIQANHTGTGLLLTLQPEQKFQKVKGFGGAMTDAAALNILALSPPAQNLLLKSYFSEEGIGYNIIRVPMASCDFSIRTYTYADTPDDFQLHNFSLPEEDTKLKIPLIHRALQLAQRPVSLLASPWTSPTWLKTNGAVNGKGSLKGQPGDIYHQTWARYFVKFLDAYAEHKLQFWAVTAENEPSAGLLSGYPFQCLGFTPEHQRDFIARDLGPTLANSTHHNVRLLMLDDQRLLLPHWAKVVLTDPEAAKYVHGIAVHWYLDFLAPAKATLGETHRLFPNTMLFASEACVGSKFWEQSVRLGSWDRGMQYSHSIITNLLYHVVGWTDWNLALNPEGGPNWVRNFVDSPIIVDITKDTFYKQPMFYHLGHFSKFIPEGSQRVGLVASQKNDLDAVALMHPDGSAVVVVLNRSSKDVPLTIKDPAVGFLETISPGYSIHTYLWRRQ
In short: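 Normal human glucocerebrosidase (0.2 nM final) was assayed with resorufin β-D-glucopyranoside (30 uM final) in 50mM citric acid/KH2PO4, 10mM sodium taurocholate, 0.01% tween-20, pH 5.9. Compounds were titrated; fluorescence (Ex 548, Em 600) read after 20 min at RT.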
`O=C(OCC(O)C(O)COC(=O)c1ccccc1)c1ccccc1` (stereo not given) was tested, and the Potency was > 76.9 µM.
In the case of `Cc1cc(=O)cc(C)[nH]1`, the Potency is reported as > 76.9 µM.
With `COc1cccc(NC(=O)CN(C)S(=O)(=O)c2ccc(C)cc2)c1` the Potency was > 76.9 µM.
For `COc1cccc(C2/C(=C(/O)c3ccncc3)C(=O)C(=O)N2CCCN(C)C)c1` (stereo not given), the Potency was > 76.9 µM.
`CCn1c2c(c3ccc(OC)cc31)CCCC2=O` was tested, and the Potency was > 76.9 µM.
`CCC(=O)Nc1cccc(NC(=O)CSc2nnc(-c3ccc(NS(C)(=O)=O)cc3)n2C)c1` was tested, and the Potency was > 76.9 µM.
For `CC(C)(C)Oc1ncc(Br)c(OC(C)(C)C)n1`, the Potency was > 76.9 µM.
With `CCOC(=O)c1sc(NC(=S)n2cc(C)cn2)c(C(=O)OCC)c1C` the Potency was > 76.9 µM.
In the case of `c1ccc(CCc2nc(-c3ccncc3)no2)cc1`, the Potency is reported as > 76.9 µM.
`O=C1N(Cc2ccc3c(c2)OCO3)c2ccccc2C1(O)c1c[nH]c2ccccc12` (stereo not given) was tested, and the Potency was > 76.9 µM.
For `Cc1ccccc1-c1nnn(CC(=O)c2ccc(S(=O)(=O)N3CCCC3)cc2)n1`, the Potency was > 76.9 µM.
`Cc1nc2c(-c3ccccc3)c(C)[nH]n2c(=O)c1Cl` was tested, and the Potency was 5.44 µM (active).
For `Cn1c(=O)n(C)c(=O)n(CC(=O)N2CCCCC2)c1=O`, the Potency was > 76.9 µM.
With `CCOc1ccc(NC(=O)Nc2cc(C)on2)cc1` the Potency was > 76.9 µM.
`COc1ccc(C(c2nnnn2Cc2cccs2)N2CCN(c3ccccc3)CC2)cc1OC` (stereo not given) was tested, and the Potency was > 76.9 µM.
`O=c1[nH]nc(Cc2ccccn2)c2ccccc12` was tested, and the Potency was > 76.9 µM.
With `CC(=O)N1CCN(c2ccc(NCc3ccc(C(C)C)cc3)cc2)CC1` the Potency was 7.71 µM (active).
For `CC(C)(C)NC(=O)Cn1nnc(-c2ccccc2Cl)n1`, the Potency was 15.2 µM (active).
For `O=C(Nc1ccon1)c1cccc(Cl)c1`, the Potency was > 76.9 µM.
With `CN1CCN(c2nc3c(c(=O)[nH]c(=O)n3C)n2Cc2cccc3ccccc23)CC1` the Potency was > 76.9 µM.
For `CCC(CC)c1nnc(NS(=O)(=O)Cc2ccccc2)s1`, the Potency was > 76.9 µM.
With `CCn1c(COc2ccccc2)nnc1SCC(=O)Nc1ccc2c(c1)OCCO2` the Potency was > 76.9 µM.
With `COc1ccc(CCn2c(-c3ccco3)nc3nc4ccccc4nc32)cc1OC` the Potency was > 76.9 µM.
In the case of `O=C(O)CCC(=O)N(Cc1cccs1)Cc1cccs1`, the Potency is reported as > 76.9 µM.
`N#Cc1c(N)sc2c1CCN(C(=O)OCc1ccccc1)C2` was tested, and the Potency was > 76.9 µM.
In the case of `COc1ccc2nc(NC3=NCN(CC4CCCO4)CN3)nc(C)c2c1` (stereo not given), the Potency is reported as > 76.9 µM.
With `CCn1nnc(NC(=O)c2cc(Cl)c(OC)c(Cl)c2)n1` the Potency was > 76.9 µM.
For `Cc1cccc(NC(=O)C2CCCN2S(=O)(=O)c2ccc(F)cc2)c1C` (stereo not given), the Potency was > 76.9 µM.
In the case of `Cc1ccc(C)c(NS(=O)(=O)c2cc(Br)cnc2N)c1`, the Potency is reported as 15.2 µM (active).
Work on `CC(C)C(c1nnnn1C1CCCC1)N1CCN(c2ccccc2F)CC1` (stereo not given) yielded a Potency of 45 µM.
In the case of `CCOC(=O)CSc1nnc(NC(=O)c2cccc(S(=O)(=O)N3CCCC3)c2)s1`, the Potency is reported as > 76.9 µM.
With `CSc1ncccc1C(=O)OCC(=O)N1CCOCC1` the Potency was > 76.9 µM.
In the case of `CCCn1c(SCC(=O)Nc2c(C)cccc2C)nnc1C(C)C`, the Potency is reported as > 76.9 µM.
In the case of `CCOC(=O)CCC(=O)OCC(=O)NC(C)C1CC2CCC1C2` (stereo not given), the Potency is reported as > 76.9 µM.
For `Cc1ccccc1OCC(=O)Nc1ccc(N2CCN(C(=O)C(C)C)CC2)c(Cl)c1`, the Potency was 2.17 µM (active).
In the case of `Fc1ccc(-c2nnc3sc(-c4ccc5c(c4)OCO5)nn23)cc1`, the Potency is reported as > 76.9 µM.
For `COc1ccc(-n2c(C)nc3c(cnn3-c3ccccc3)c2=O)cc1`, the Potency was > 76.9 µM.
With `CCC(=O)N(Cc1cc2cc(OC)ccc2[nH]c1=O)c1ccccc1C` the Potency was > 76.9 µM.
With `CCOc1nc(-c2ccc(OC)cc2)ccc1-c1noc(-c2cc(OC)c(OC)c(OC)c2)n1` the Potency was 6.96 µM (active).
`CCOC(=O)CSc1nnc(-c2ccco2)n1C` was tested, and the Potency was > 76.9 µM.
`CCOc1ccc(NC(=O)N2CCN(CC)CC2)cc1` was tested, and the Potency was 11.1 µM (active).
In the case of `O=C(Nc1cccc(NC(=O)N2CCN(c3ccccc3)CC2)c1)N1CCN(c2ccccc2)CC1`, the Potency is reported as > 76.9 µM.
In the case of `CCN(CC)C(=O)CCC(=O)Nc1ccc(C(=O)OC)cc1`, the Potency is reported as > 76.9 µM.
For `COC(=O)c1c(NC(=O)CSc2nc3c(c(=O)n(C)c(=O)n3C)n2C(C)C)sc(C)c1C`, the Potency was > 76.9 µM.
`Cc1noc(C)c1COC(=O)Cn1c(C)nc2ccccc21` was tested, and the Potency was > 76.9 µM.
For `COc1ccc(OC)c(NC(=O)CSc2nc3cccnc3n2C)c1`, the Potency was > 76.9 µM.
With `CC(Sc1nncn1C)C(=O)Nc1ccccc1-c1ccccc1` (stereo not given) the Potency was > 76.9 µM.
With `CCOc1ccccc1C1C(C(=O)OC)=CN(C)C=C1C(=O)OC` the Potency was > 76.9 µM.
With `COc1ccc2[nH]c(=O)c(CN(Cc3nnnn3CCc3ccccc3)CC3CCCO3)cc2c1` (stereo not given) the Potency was 35.8 µM.
`Cc1ccc(S(=O)(=O)N2CCC(C(=O)N[C@@H](C)C(=O)NCc3ccccc3)CC2)cc1` was tested, and the Potency was > 76.9 µM.
For `CCn1c(SCC(=O)c2ccc(Cl)s2)nnc1-c1cccs1`, the Potency was > 76.9 µM.
In the case of `Cc1cc(C)n(-c2nc(SCC(=O)N3CCCC3)c3c4c(sc3n2)CCCC4)n1`, the Potency is reported as > 76.9 µM.
For `O=C(c1ccccc1-c1ccccc1)N1CCOCC1`, the Potency was > 76.9 µM.
`O=C(Cn1c(-c2ccc(Cl)cc2)noc1=O)N1CCN(c2ccccc2F)CC1` was tested, and the Potency was > 76.9 µM.
In the case of `COc1ccc(C2C(C(=O)Nc3ccccc3OC)=C(C)Nc3nnnn32)c(OC)c1` (stereo not given), the Potency is reported as > 76.9 µM.
In the case of `Cc1cc(Cl)c(S(=O)(=O)NCCC(=O)O)cc1OCC(N)=O`, the Potency is reported as > 76.9 µM.
For `COc1cccc2cc(C(C)N(CCCN3CCOCC3)C(=O)Nc3ccc(Cl)cc3)oc12` (stereo not given), the Potency was 9.17 µM (active).
For `CSc1cccc(NC(=O)C2CCCN2S(=O)(=O)c2ccc3c(c2)CCC(=O)N3)c1` (stereo not given), the Potency was 10.1 µM (active).
In the case of `Cc1ccc(-c2noc(CN3CCN(Cc4ccccc4)CC3)n2)cc1`, the Potency is reported as > 76.9 µM.
With `Cc1cccc2cc(C#N)c(N3CCCC3)nc12` the Potency was > 76.9 µM.
`COc1ccc(Cl)cc1NC(=O)C1CC(=O)N(c2ccc(F)cc2)C1` (stereo not given) was tested, and the Potency was > 76.9 µM.
For `Cc1ccc(OCC(=O)Nc2ccc(-c3nc4ncccc4o3)cc2)cc1`, the Potency was > 76.9 µM.
In the case of `CCc1nnc(NC(=O)c2ccc(S(=O)(=O)NC3CCCCC3)cc2)s1`, the Potency is reported as 9.65 µM (active).
In the case of `COc1ccc(-c2ccc(-c3noc(-c4ccncc4)n3)c(OC)n2)cc1`, the Potency is reported as > 76.9 µM.
`O=C(Cn1c(=S)nc2ccccn21)N1CCc2ccccc2C1` was tested, and the Potency was > 76.9 µM.
`CCn1c(SCC(=O)Nc2cc(C)c(Cl)cc2OC)nnc1-c1ccco1` was tested, and the Potency was > 76.9 µM.
`O=C(O)C1CC(=O)N(Cc2cccnc2)C1` (stereo not given) was tested, and the Potency was > 76.9 µM.
In the case of `Cc1cc(-n2nc(C)cc2C)n2ncc(-c3ccccc3)c2n1`, the Potency is reported as > 76.9 µM.
`O=S(=O)(Nc1ccccc1N1CCOCC1)c1ccc(Cl)s1` was tested, and the Potency was > 76.9 µM.
With `O=C(CSc1n[nH]c(-c2cccnc2)n1)Nc1ccnc2ccccc12` the Potency was > 76.9 µM.
`O=C(O)c1ccc(-n2cccc2)cc1O` was tested, and the Potency was > 76.9 µM.
In the case of `COC(=O)c1ccc(C2NC(=O)NC(C)=C2C(=O)N(C)C)cc1` (stereo not given), the Potency is reported as > 76.9 µM.
For `CCN1C(=O)/C(=C\N2CCN(c3ccccc3)CC2)SC1=S`, the Potency was 70.4 µM.
In the case of `CCOC(=O)c1c(C)[nH]c(C)c1C(=O)CSc1nc(N)cc(N)n1`, the Potency is reported as > 76.9 µM.
With `CCOc1cc(N2CCOCC2)c(OCC)cc1NC(=O)COc1cccc2cccnc12` the Potency was > 76.9 µM.
`CC(C)CCNC(=O)CN(C(=O)Cn1nnc(-c2ccc(F)cc2)n1)C1CCCC1` was tested, and the Potency was > 76.9 µM.
`CCc1ccccc1N(CC(=O)N1CCN(c2ccccc2F)CC1)S(C)(=O)=O` was tested, and the Potency was > 76.9 µM.
`C=CCn1c(C(C)NC(=O)CC)nc2ccccc21` (stereo not given) was tested, and the Potency was > 76.9 µM.
In the case of `CCCn1c(=O)c(-c2ccccc2)c(O)c2ccccc21`, the Potency is reported as > 76.9 µM.
For `Cc1occc1C(=O)Nc1cccc(Cn2cccn2)c1`, the Potency was > 76.9 µM.
For `O=C(Nc1ccccc1C(F)(F)F)c1cc(-c2ccc(O)cc2)on1`, the Potency was 13.4 µM (active).
In the case of `COC(=O)c1ccccc1NC(=O)CSc1ccccn1`, the Potency is reported as > 76.9 µM.
For `COC(=O)c1ccc(C2C3=C(Nc4nnnn42)c2ccccc2OC3)cc1` (stereo not given), the Potency was 8.19 µM (active).
In the case of `COC(=O)c1ccc2c(=O)n(CC3CCCO3)c(=S)[nH]c2c1` (stereo not given), the Potency is reported as > 76.9 µM.
`COc1ccccc1OCCC(=O)OCC(=O)NC(=O)NC(C)(C)C` was tested, and the Potency was > 76.9 µM.
